High-throughput results as filed in PubChem BioAssay.
Rab9 prom act = Rab9 promoter activation; Huh7 Rab9 promoter-luciferase reporter, luminescence, 24 h; Potency, µM (doses to about 9.22 µM), usual class: activators; hit rate 2.8% among 320,000; AID 485297; note: nearly all actives have a fitted effect of over 60% in size
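Rab9 promoter-driven luciferase in stably transfected Huh7 cells; 1500 cells/well rested 2 h, exposed to compound in DMSO for 24 h at 37 °C, 5% CO2. Luminescence read 10 min after adding luciferase reagent at ambient temperature.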
FLuc modulator = counter-screen for miR-21 project: firefly luciferase inhibitors or activators; purified FLuc, Km substrates, luminescence inhibition; P08659; hit rate 6.9% among 360,000; Potency, µM (doses to about 57.5 µM), hits mostly inhibitors; AID 588342; note: nearly all actives have a fitted effect of over 55% in size
Target sequence (P08659 whole entry, looked up): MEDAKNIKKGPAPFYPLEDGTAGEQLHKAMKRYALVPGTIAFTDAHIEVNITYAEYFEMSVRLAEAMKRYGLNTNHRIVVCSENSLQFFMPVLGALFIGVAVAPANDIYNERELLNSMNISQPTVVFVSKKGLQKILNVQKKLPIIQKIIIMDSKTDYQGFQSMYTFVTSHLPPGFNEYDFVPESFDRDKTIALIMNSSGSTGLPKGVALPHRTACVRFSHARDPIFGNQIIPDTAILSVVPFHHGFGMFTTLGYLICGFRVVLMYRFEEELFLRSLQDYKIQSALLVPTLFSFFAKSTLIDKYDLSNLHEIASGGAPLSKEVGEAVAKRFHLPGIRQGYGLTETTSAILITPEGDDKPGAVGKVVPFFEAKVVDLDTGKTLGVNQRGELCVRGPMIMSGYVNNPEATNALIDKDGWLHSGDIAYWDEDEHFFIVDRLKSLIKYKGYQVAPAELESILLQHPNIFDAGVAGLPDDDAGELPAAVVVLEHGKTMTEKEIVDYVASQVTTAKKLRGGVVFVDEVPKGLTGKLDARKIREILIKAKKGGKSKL
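Purified P. pyralis luciferase, 10 nM final, with Km-level 10 uM D-luciferin and 10 uM ATP in 50 mM Tris acetate pH 7.5, 10 mM Mg acetate, 0.01% Tween-20, 0.05% BSA; 6-point qHTS titration about 60 µM downward; luminescence read.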
ELG1 genotoxic = induces genotoxicity in HEK293T cells with luciferase-tagged ELG1; Potency, µM (titrated, usually from 46 µM), hits mostly activators; AID 504466; HEK293T ELG1-luciferase reporter, luminescence, 16 h; hit rate 1.3% among 330,000; note: nearly all actives have a fitted effect of over 60% in size
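ELG1-luciferase HEK293T cells, 2,000/well; compound pinned in; 16 hr, 37 °C, 5% CO2; ONE-Glo, 30 min RT; luminescence on CCD imager.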
SMN2 splice up = enhancers of SMN2 splice variant expression; HEK293 SMN2-luciferase splicing reporter, luminescence, 30-36 h; Potency, µM (titrated, usually from 46.1 µM), actives largely listed as activators; hit rate 2.8% among 210,000; note: nearly all actives have a fitted effect of over 55% in size
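qHTS luciferase splicing reporter: luminescence rises when SMN2 exon 7 is included in transfected HEK293 cells. Compound exposure lasted 30-36 h at 37C, with 4.5 mM final sodium butyrate as control, followed by a ONE-Glo read.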
NPC1 promoter act = activators of NPC1 promoter | Huh7 NPC1 promoter luciferase reporter, 24 h | Potency, µM (top dose mostly 9.22 µM), actives largely listed as activators | hit rate 2.4% among 320,000 | AID 485313; note: nearly all actives have a fitted effect of over 60% in size
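Luciferase expression driven by the NPC1 promoter was measured in stably transfected Huh7 cells after a 24 h compound incubation, using a luciferase reagent and a luminescence read.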
ELG1 repair inh = blocks ELG1-dependent DNA repair in HEK293T cells; Potency, µM (highest dose often 46.1 µM), hits mostly inhibitors; AID 504467; HEK293T ELG1-luciferase reporter, luminescence, 16 h; DNA damage induced by 5-fluorouridine; hit rate 2.3% among 330,000; note: nearly all actives have a fitted effect of over 55% in size
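Step one: seed 2,000 cells per well. Step two: pin-transfer compound or DMSO alongside 5-fluorouridine. Step three: incubate 16 hr, 37 °C, 5% CO2. Step four: add ONE-Glo, wait 30 min, read luminescence.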
Numbers stand for hits; [ ] = remark or other dose. In the library only some 9.2% were active in any assay of this set; here they are far more common. Calls come from the whole dose curve; as a rule, active = well fitted curve in the direction sought with a large enough effect; inconclusive = small, poorly fitted or top-dose-only effect, or another doubt; inactive = no such curve, though single readings can be large; an effect the other way counts as inactive or inconclusive.

COC(=O)[C@@H](Cc1c[nH]c2ccccc12)NC(=O)CCC(=O)c1ccc(Br)cc1 was read as Rab9 prom act inactive, FLuc modulator inactive, ELG1 genotoxic inactive, NPC1 promoter act inactive and ELG1 repair inh inactive.
Nc1nonc1-n1nnc(C(=O)N/N=C/c2ccco2)c1CSc1ccccc1 was read as Rab9 prom act inactive, FLuc modulator inactive, ELG1 genotoxic inactive, NPC1 promoter act inactive and ELG1 repair inh inactive.
`COc1ccccc1Nc1nc(-c2cccnc2)cs1` gave Rab9 prom act inconclusive, FLuc modulator 13µM, ELG1 genotoxic inactive, NPC1 promoter act inconclusive and ELG1 repair inh inconclusive.
For O=C(c1ccccc1)c1nc2ccccc2n(CCCn2c(=O)c(C(=O)c3ccccc3)nc3ccccc32)c1=O the results were Rab9 prom act inactive, FLuc modulator inactive, ELG1 genotoxic inactive, SMN2 splice up inactive, NPC1 promoter act inactive and ELG1 repair inh inactive.
`CCc1ccc(C2=NN(C(=O)OC)C(O)(C(F)(F)F)C2)cc1` (configuration not stated) gave Rab9 prom act 0.631µM, FLuc modulator 2.69µM, ELG1 genotoxic inconclusive, SMN2 splice up inactive, NPC1 promoter act 0.447µM and ELG1 repair inh inconclusive.
COc1ccc(N(Cc2cccs2)C(=O)COc2ccc([N+](=O)[O-])cc2)cc1 was read as FLuc modulator inactive.
For Cc1ccccc1Nc1nc(-c2sc(NC(=O)c3cccc(Cl)c3)nc2C)cs1 the results were Rab9 prom act inactive, FLuc modulator inconclusive, ELG1 genotoxic inactive, SMN2 splice up inactive, NPC1 promoter act inactive and ELG1 repair inh inactive.
Screening O=C(NCCN1C(=O)S/C(=C\c2ccc(Cl)c(Cl)c2)C1=O)C1COc2ccccc2O1 (configuration not stated) returned Rab9 prom act inactive, FLuc modulator inactive, ELG1 genotoxic inactive, SMN2 splice up inactive, NPC1 promoter act inactive and ELG1 repair inh inactive.
Screening COc1ccc(-c2cc(=O)c3ccccc3o2)cc1 returned Rab9 prom act 2µM, FLuc modulator 6.01µM, ELG1 genotoxic 20.6µM, SMN2 splice up 10µM, NPC1 promoter act 2.51µM and ELG1 repair inh inconclusive.
COC(=O)c1ccc2nc(NC(=O)C(C)C)sc2c1 was read as Rab9 prom act 1.12µM, FLuc modulator 8.49µM, ELG1 genotoxic inconclusive, SMN2 splice up 5.62µM, NPC1 promoter act 2µM and ELG1 repair inh inconclusive.
Screening CCOc1ccc(-c2cc(C(=O)N3CCN(c4cccc(C)c4)C(C)C3)c3ccccc3n2)cc1 (configuration not stated) returned FLuc modulator 2.4µM.
CC(C)CC(OC(=O)c1ccco1)C(=O)NC1CCCC1 (configuration not stated) was read as Rab9 prom act inactive, FLuc modulator inactive, ELG1 genotoxic inactive, NPC1 promoter act inactive and ELG1 repair inh inactive.
For Cc1ccccc1CN(C)C(=O)COC(=O)c1ccc2[nH]c(C)c(C)c2c1 the results were ELG1 genotoxic inactive and ELG1 repair inh 26µM.
`O=C(O)c1cccc(NC(=O)c2cccc(S(=O)(=O)Nc3cccc([N+](=O)[O-])c3)c2)c1` gave Rab9 prom act inactive, FLuc modulator inconclusive, ELG1 genotoxic inactive, NPC1 promoter act inactive and ELG1 repair inh inactive.
Screening Cc1cccc(OC(=O)CSc2nnc(CNC(=O)c3ccccc3)o2)c1C returned FLuc modulator inactive.
Screening O=C(NCC(=O)N(CC1CCCO1)C(C(=O)NC1CCCCC1)c1cccnc1)c1cccs1 (configuration not stated) returned Rab9 prom act inactive, FLuc modulator inactive, ELG1 genotoxic inactive, SMN2 splice up inactive, NPC1 promoter act inactive and ELG1 repair inh inactive.
For Cc1sc(NC(=O)c2cccc(N3C(=O)CCC3=O)c2)nc1-c1ccccc1 the results were Rab9 prom act inactive, FLuc modulator 4.8µM, ELG1 genotoxic inactive, NPC1 promoter act inactive and ELG1 repair inh inactive.
COc1ccc(Nc2nc(-c3cccnc3)cs2)c(OC)c1 was read as Rab9 prom act inconclusive, FLuc modulator 21µM, ELG1 genotoxic inactive, NPC1 promoter act 3.5µM and ELG1 repair inh inconclusive.
Cc1ccc(NC(=O)n2ncc3c(C)cccc32)cc1F was read as Rab9 prom act 0.79µM, FLuc modulator 1.5µM, ELG1 genotoxic inconclusive, NPC1 promoter act inconclusive and ELG1 repair inh inconclusive.
`CSCc1ccc(C(=O)N2CCCC(Nc3ccc4c(c3)OCCO4)C2)o1` (configuration not stated) gave Rab9 prom act inactive, FLuc modulator inconclusive, ELG1 genotoxic inactive, NPC1 promoter act inactive and ELG1 repair inh inactive.
For COc1cc(-c2cc(C(=O)N3CCN(c4ccccn4)CC3)c3ccccc3n2)cc(OC)c1OC the results were Rab9 prom act inactive, FLuc modulator inactive, ELG1 genotoxic inactive, SMN2 splice up inactive, NPC1 promoter act inactive and ELG1 repair inh 8.2µM.
COc1cccc(C(=O)NC23CC4CC(CC(C4)C2)C3)c1 was read as Rab9 prom act inactive, FLuc modulator 17µM, ELG1 genotoxic inactive, NPC1 promoter act inactive and ELG1 repair inh inactive.
For Cc1ccc(NC(=O)CN2C(=O)CCc3ccccc32)cc1C the results were FLuc modulator 23.9µM.
Screening CC(C)(C)n1ncc2c(=O)n(Cc3cccc(C(F)(F)F)c3)cnc21 returned FLuc modulator inactive.
`Oc1cccc(-c2nc3c4c(ncn3n2)-c2ccccc2CC42CCCC2)c1` gave Rab9 prom act inactive, FLuc modulator inactive, ELG1 genotoxic inactive, SMN2 splice up inactive, NPC1 promoter act inactive and ELG1 repair inh 8.2µM.
For CCOC(=O)c1c(C)[nH]c(C)c1S(=O)(=O)N(C)CC(=O)Nc1cccc(C)c1 the results were Rab9 prom act inactive, FLuc modulator inactive, ELG1 genotoxic inactive[9.26 µM], NPC1 promoter act inactive and ELG1 repair inh inactive.
Cc1cccc(CSc2cn(CC(=O)N3CCCC3)c3ccccc23)c1 was read as FLuc modulator 15.1µM.
For COCCN(C(=O)c1ccco1)c1nc(-c2ccccc2)cs1 the results were Rab9 prom act inactive, FLuc modulator inactive, ELG1 genotoxic inactive, NPC1 promoter act inactive and ELG1 repair inh inactive.
`Cc1cc(=O)n2c(n1)NC(Nc1cccc(C)c1C)=NC2c1ccccc1` (configuration not stated) gave Rab9 prom act inactive, FLuc modulator inactive, ELG1 genotoxic inactive, NPC1 promoter act inactive and ELG1 repair inh inactive.
For O=C(N/N=C/c1ccoc1)c1cc(O)cc(O)c1 the results were Rab9 prom act inactive, FLuc modulator inconclusive, ELG1 genotoxic inactive, NPC1 promoter act inactive and ELG1 repair inh inconclusive.
Cc1ccc(NC(=O)c2c(NC(=O)C(F)(F)F)sc3c2CCCCC3)cc1 was read as FLuc modulator 10.7µM and SMN2 splice up inactive.
